Measurements as given in PubChem BioAssay (Tox21).
Values joined by “and” are separate entries in the source; they are usually repeats but may differ in a detail not shown here. Equal values may be shown once. Records with an inconclusive call do not appear. Active and inactive are the calls of the source. The call rests on the fitted dose curve.

test: qHTS assay to identify small molecule agonists of the hypoxia (HIF-1) signaling pathway - cell viability counter screen (AID 1224844); conditions: HRE-bla ME-180 viability, CellTiter-Glo luminescence, 17 h; series mostly up to 76.8 µM; activity change, negative = cytotoxicity: at the top concentration; further: nearly all actives have a fitted effect of over 50% in size
In short: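 HRE-bla ME-180; 0.5% dFBS; cpd 17 h, 37C, 5% CO2; CellTiter-Glo lum., 30 min RT, post-FRET read, same wells.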
On the % scale 0 is the no-effect control and ±100 the full control effect; potency means the concentration at half of the fitted maximal effect.

SMILES	activity change, negative = cytotoxicity	Potency
CCCCC/C=C\C/C=C\C/C=C\C/C=C\CCCC(=O)NCC(=O)O	-27.4% [at 35.3 µM] (inactive)	–
c1ccc(Nc2ccc(Nc3ccccc3)cc2)cc1	-22.5% (inactive)	–
N#CC(C#N)=NNc1cccc(Cl)c1	–	3.09 µM (active)
CC[C@H](C)[C@H]1O[C@]2(C=C[C@@H]1C)C[C@@H]1C[C@@H](C/C=C(\C)[C@@H](O[C@H]3C[C@H](OC)[C@@H](O[C@H]4C[C@H](OC)[C@@H](NC)[C@H](C)O4)[C@H](C)O3)[C@@H](C)/C=C/C=C3\CO[C@@H]4[C@H](O)C(C)=C[C@@H](C(=O)O1)[C@]34O)O2	–	21.9 µM (active)
C1=CCC=C1	6.15% (inactive)	–
O=C1C2(Cl)C3(Cl)C4(Cl)C(Cl)(Cl)C5(Cl)C3(Cl)C1(Cl)C5(Cl)C24Cl (stereo unspecified)	–	21.5 µM (active)
O=C1C(Cl)=C(Cl)C(=O)C(Cl)=C1Cl	–	54.8 µM (active) and 38.9 µM (active)
CCC(C)c1cccc(C(C)CC)c1O (stereo unspecified)	-11.1% (inactive)	–
Fc1ccc(C(OCCN2CCN(CCCc3ccccc3)CC2)c2ccc(F)cc2)cc1	–	16.9 µM (active)
O=[N+]([O-])c1cc(C(F)(F)F)c(Cl)c([N+](=O)[O-])c1Nc1ncc(C(F)(F)F)cc1Cl	–	6.92 µM (active)
CCCCn1cc[n+](C)c1.[Cl][Fe-]([Cl])([Cl])[Cl]	5.53% (inactive)	–
S=C=NCCc1ccccc1	-6.07% (inactive)	–
Brc1cccc(-c2ccccc2)c1	2.9% (inactive)	–
CC(=O)C(Cl)C(=O)N(C)C (stereo unspecified)	–	43.6 µM (active)
[C-]1=CC=CC1.[Cl][Zr+2][Cl].c1cc[cH-]c1	20.4% (inactive)	–
O=c1c2ccccc2c(=O)c2c1cc(Cl)c1[nH]c3c([nH]c12)c(Cl)cc1c(=O)c2ccccc2c(=O)c13	-9.39% (inactive)	–
